From PubChem BioAssay (NCATS)
Inconclusive results are not listed. Active and inactive are the calls of the source. The call rests on the fitted dose curve; in most records, active means well fitted curve in the direction sought with a large enough effect; inconclusive means small, poorly fitted or top-dose-only effect, or effect the other way, or another doubt; inactive means no such curve, though single readings can be large or run the other way.

target: Transient receptor potential cation channel subfamily V member 1 (Homo sapiens) (UniProt Q8NER1); assay: HTS Assay for Compounds that Act as Enhancers of the Vanilloid Receptor 1 (AID 488979); details: TRPV1-expressing cells, enhancer of channel activity, stimulated with capsaicin at EC20; series mostly up to 41.7 µM; activity change, positive = enhancement: at the top concentration; further: 0% is about no effect
Excerpt: The transient receptor potential ion channel, family V, number 1, (TRPV1) is one of the most important molecular transducers of painful stimuli and a potential target for analgesic drug development. Although recent clinical trials with orthosteric antagonists have not produced a successful drug because of a hyperthermia side effect and their tendency to block thermal noxious pain, this ion channel is undeniably well placed in the pain pathway, and the idea of blocking pain signals before they enter the CNS is an excellent concept and of proven efficacy when TRPV1 agonists are used. We propose a new approach involving allosteric modulation to impose an activity-dependent constraint within the context of inflammation and tissue damage that would alter the responsiveness of the channel in a way that an orthosteric vanilloid antagonist cannot achieve. We believe that the allosteric modulator approach has not been explored for this target.
The main goal of this proposal is to identify additional, new, potent allosteric modulators of TRPV1 that can be used to investigate TRPV1 function. Our recent report provides evidence of proof of concept, but the compounds are just at the edge of utility in terms of potency. […] The question of whether they can be used as analgesic agents is complex, but if suitable compounds are identified then testing for analgesic properties will be conducted.
Upon TRPV1 activation in TRPV1 cells, the channel opens and extracellular cations flow through the channel into the cytosol. A calcium binding dye (Fluo-8) becomes fluorescent when bound to calcium. This dye is pre-loaded into cells and is used as a marker for calcium influx.
The amount of accumulated calcium is precisely quantified using the FDSS kinetic reader and the calcium dye.
For the HTS assay, freshly prepared cells are plated at a density of 2000/well in 3 ul medium in 1536-well plates and cultured overnight at 35.5C. Cells will be loaded with 1 ul of the homogeneous calcium dye (ABD Bioquest) at room temperature for 40 to 90 minutes. Plates will be loaded into the FDSS kinetic reader and a 1 sec / cycle for 10 second baseline signal will be measured. Compound library will then be added with a pintool at 23 nl and measured kinetically for 3 minutes. This portion of the read is considered the agonist portion of the screen. Following the 3 minutes of incubation, an on board pipettor will deliver 1 ul of capsaicin for a final concentration equal to the EC20. Signal will be measured kinetically for an additional 2 minutes. This portion of the read is considered the allosteric enhancer portion of the screen.
The FDSS reader has a standard filter set capable of measuring calcium bound Fluo-8 (ex=480 and em=520 nm).

Chain of Transient receptor potential cation channel subfamily V member 1 (Homo sapiens) (Q8NER1 whole entry, looked up): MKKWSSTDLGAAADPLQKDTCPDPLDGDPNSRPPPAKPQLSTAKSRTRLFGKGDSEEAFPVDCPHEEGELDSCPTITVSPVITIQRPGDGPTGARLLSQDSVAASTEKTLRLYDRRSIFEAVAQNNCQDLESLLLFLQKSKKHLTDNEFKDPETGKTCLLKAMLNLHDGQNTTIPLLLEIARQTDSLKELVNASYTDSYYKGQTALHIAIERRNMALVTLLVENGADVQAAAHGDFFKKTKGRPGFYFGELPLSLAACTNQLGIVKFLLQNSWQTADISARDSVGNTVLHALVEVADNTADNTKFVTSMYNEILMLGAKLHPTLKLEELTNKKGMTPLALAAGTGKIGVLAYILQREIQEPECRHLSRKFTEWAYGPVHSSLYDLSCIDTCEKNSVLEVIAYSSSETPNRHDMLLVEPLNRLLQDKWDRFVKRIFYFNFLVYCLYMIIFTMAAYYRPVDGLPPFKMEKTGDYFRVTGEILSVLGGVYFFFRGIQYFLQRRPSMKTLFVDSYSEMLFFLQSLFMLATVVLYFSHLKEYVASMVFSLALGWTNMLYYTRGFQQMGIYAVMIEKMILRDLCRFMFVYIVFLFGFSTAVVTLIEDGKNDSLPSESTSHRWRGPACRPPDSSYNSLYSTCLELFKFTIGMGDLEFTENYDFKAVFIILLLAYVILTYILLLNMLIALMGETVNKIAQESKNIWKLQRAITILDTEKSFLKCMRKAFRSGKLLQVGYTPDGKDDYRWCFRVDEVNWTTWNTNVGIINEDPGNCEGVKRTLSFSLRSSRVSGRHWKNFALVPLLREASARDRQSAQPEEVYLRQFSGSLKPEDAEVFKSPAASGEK

| Compound | activity change, positive = enhancement | outcome |
| --- | --- | --- |
| COC(=O)C1=C(C)NC(C)=C(C(=O)OC)C1c1ccccc1[N+](=O)[O-] | -5.57% (inactive) |  |
| CN(C)CC[C@@H](c1ccc(Cl)cc1)c1ccccn1 | 8.77% (inactive) |  |
| CC(C)NC[C@H](O)c1ccc(O)c(O)c1 |  | inactive |
| CN(C)CCOC(C)(c1ccccc1)c1ccccn1 (configuration not stated) | -3.68% (inactive) |  |
| NC(N)=NCCC[C@H](N)C(=O)O | -2.57% (inactive) |  |
| COc1ccc(Cl)cc1C(=O)NCCc1ccc(S(=O)(=O)NC(=O)NC2CCCCC2)cc1 | -6.75% (inactive) |  |
| CC(=O)OCC(=O)[C@@]1(O)CC[C@H]2[C@@H]3CCC4=CC(=O)CC[C@]4(C)[C@H]3C(=O)C[C@@]21C | 8.31% (inactive) |  |
| CC1=C(CC(=O)O)c2cc(F)ccc2/C1=C\c1ccc(S(C)(=O)=O)cc1 | -8.35% (inactive) |  |
| N=c1c[n+](N2CCOCC2)[n-]o1 | 3.1% (inactive) |  |
| CNCC(O)c1ccc(O)c(O)c1 (configuration not stated) | 8.66% (inactive) |  |
| CCCCCCCCCCCCCCCC(=O)NCCO | 5.41% (inactive) |  |
| CC(C)(C(=O)O)c1ccc(C(O)CCCN2CCC(C(O)(c3ccccc3)c3ccccc3)CC2)cc1 (configuration not stated) | -2.25% (inactive) |  |
| C[C@](N)(Cc1ccc(O)cc1)C(=O)O | -4.76% (inactive) |  |
| NC1CCN(c2cccc(Cl)n2)CC1 | 10.4% (inactive) |  |
| Cc1cc(N)c2ccccc2[n+]1CCCCCCCCCC[n+]1c(C)cc(N)c2ccccc21 | -3.53% (inactive) |  |
| CC(C)C(=O)c1c(C(C)C)nn2ccccc12 | -11% (inactive) |  |
| CC(C)(C)c1onc(OCP(=O)(O)O)c1CC(N)C(=O)O (configuration not stated) | 3.82% (inactive) |  |
| Nc1cc(=O)[nH]c(N)n1 | -3.76% (inactive) |  |
| C[C@H]1O[C@@H](n2cc(F)c(=O)[nH]c2=O)[C@H](O)[C@@H]1O | 0.451% (inactive) |  |
| C[C@]12CC[C@@H]3c4ccc(O)cc4CC[C@H]3[C@@H]1CCC2=O | 12% (inactive) |  |
| CCCn1cnc2c1c(=O)n(CCCCC(C)=O)c(=O)n2C | 5.54% (inactive) |  |
| CNC(=O)Oc1ccc2c(c1)[C@]1(C)CCN(C)[C@@H]1N2C | 8.9% (inactive) |  |
| C=Cc1c(C)c2cc3[nH]c(cc4nc(cc5nc(cc1[nH]2)C(C)=C5CCC(=O)O)C(CCC(=O)O)=C4C)c(C)c3C=C | 1.34% (inactive) |  |
| NC(=O)c1ncn([C@@H]2O[C@H](CO)[C@@H](O)[C@H]2O)n1 | 8.12% (inactive) |  |
| CCN(CC)CCNC(=O)c1cc(Cl)c(N)cc1OC | 7.83% (inactive) |  |
| CC1=C(/C=C/C(C)=C/C=C/C(C)=C/C(=O)O)C(C)(C)CCC1 | -9.98% (inactive) |  |
| CCN(CC)CCOC(=O)C1(C2CCCCC2)CCCCC1 | 12.6% (inactive) |  |
